Screen size: about 350,000 compounds; about 2,700 (0.77%) were called active.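 Rule for the calls: active = inhibition reaching at least a set limit at 20 µM in the primary screen (cut at about 59% in these data); inactive = the rest.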 This excerpt belongs to a sample that is enriched for actives.
These compounds were tested on glucose-6-phosphate dehydrogenase-6-phosphogluconolactonase (Plasmodium falciparum 3D7) (assay: inhibition of malaria parasite G6PD (PfGluPho) – biochemical, fluorescence intensity, uHTS, primary screen (AID 504690;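 note: 0% = DMSO wells with substrate and 100% = DMSO wells lacking glucose-6-phosphate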)). Conditions: PfGluPho enzyme, NADPH resazurin-diaphorase fluorescence; at 20 µM; hits give high values.

inhibition, active:
CC(=O)N1CC[n+]2c(-c3ccc([N+](=O)[O-])cc3)csc21 60.6%, O=C(Nc1ccc(S(=O)(=O)N2CCOCC2)cc1)c1ccc2ncsc2c1 72.8%, CC(C)(C)c1nnc(NC(=O)C2c3ccccc3Oc3ccccc32)s1 77.4%, COc1cc(C(=S)NCc2ccccc2)cc(Br)c1O 66.8%, O=C(CN1CCN(c2ccc(O)cc2)CC1)Nc1ccc(-c2ccccc2)cc1 69%, Cc1nc([N+](=O)[O-])nn1C12CC3CC(CC(Br)(C3)C1)C2 71%, S=c1[nH]nc(-c2cc(-c3ccccc3)n[nH]2)n1/N=C/c1c2ccccc2cc2ccccc12 59.1%, COc1cccc(C(=O)Nc2nnc(S(=O)(=O)N3CCCCC3)s2)c1 112%, Cc1ccc(C(=O)/C=C/c2c(C)nn(-c3ccccc3)c2Cl)cc1 71.4%, O=C1C(Cl)=C(Oc2ccccc2)C(=O)c2ccccc21 128%, O=C(CN1CCN(c2ccc(O)cc2)CC1)Nc1cc(S(=O)(=O)N2CCOCC2)ccc1Cl 73.8%, COc1ccc(-c2nn(-c3ccccc3)cc2/C=N/Nc2ccccn2)cc1OC 70.3%, O=[N+]([O-])c1ccc(N2CCN(c3ccc(O)cc3)CC2)c(Cl)c1 61.5%, CCOc1cccc(/C=N/N2C(=O)CSC2=S)c1O 60.8%, C=CC(=O)Nc1ccc(Nc2ccnc(Nc3ccc(N4CCN(C)CC4)cc3)n2)cc1 77.4%, O=C(CSc1cccc2cccnc12)N/N=C/c1cccnc1 63.5%, c1ccc(-c2cn3c(n2)CCc2ccc4cccnc4c2-3)cc1 107%, O=C(Nc1ccc(F)cc1)c1cc2c(s1)CCCC2 75.7%

inhibition, inactive:
Cc1ccccc1Nc1c([N+](=O)[O-])ccc2nonc12 -0.06%, COc1ccc(C(=O)N2CCN(c3ncccn3)CC2)cc1S(=O)(=O)N1CCOCC1 4.39%, Fc1ccc(OCc2nn3c(Cn4nnc5ccccc54)nnc3s2)cc1 57.3%, COc1ccc(-n2cnc3cc(NCc4ccco4)ccc32)cc1 23.7%, C=C(C)C(=O)Nc1cccc(C2=NOC3(C2)C[C@H](C(N)=O)N(C(=O)C(c2ccccc2)c2ccccc2)C3)c1 (stereo partly specified) -3.38%, Cc1ccc(Cc2c(-c3ccccc3)nc3ccc(Cl)cn23)cc1 37.4%, C[C@@H]1CCCCO[C@H](CN(C)Cc2ccccc2)[C@@H](C)CN([C@H](C)CO)C(=O)c2cc(NS(=O)(=O)c3ccc(Cl)cc3)ccc2O1 36.3%, CC1=CC(C)(C)Nc2ccc(OC(=O)C(Cc3ccccc3)N3C(=O)C4CCCCC4C3=O)cc21 (stereo unspecified) 38.3%, CC(Sc1nnc(COc2ccccc2)n1-c1ccccc1)C(=O)O (stereo unspecified) -12.2%, COC(=O)c1sc(N2CCN(Cc3ccccc3)CC2)nc1N -11.2%, COc1ccc(Nc2ccc3ccccc3c2)cc1 53.2%, CC(=O)Nc1nc2c(s1)C(=O)NCC(C)(C)C2 -8.85%, COC(=O)CSc1nc2c(c(C3CC=CCC3)c1C#N)CCC2 (stereo unspecified) -38.4%, Cc1ccc(-n2c(N)c(C(=O)N3CCOCC3)sc2=S)c(C)c1 -1.21%, CCOC(=O)C1C(=O)OC2(CCCC2)C1C(=O)OCC (stereo unspecified) -2.05%, CC1CCN(c2nc3c(c(=O)[nH]c(=O)n3C)n2CCCc2ccccc2)CC1 12.8%, CCOC(=O)c1cnn2c(SC)ncnc12 5.86%, CCOC(=O)c1cccc(NC(=O)CCn2nnc3ccccc32)c1 -9.98%, CC1CCCCC1NC(=O)CSc1nnc(N)s1 (stereo unspecified) -8.21%, COc1ccccc1Cn1c(C)nnc1-c1cnn(C)c1N -9.47%, CCCCN1Cc2c(nc3cc(-c4ccccc4)[nH]n3c2=O)C1=O -27.7%, CCn1nnc2cc(C(=O)Nc3ccc(C(=O)OC(C)C)cc3)ccc21 22.8%, NC(=O)C1=C[C@@H](c2ccc3c(c2)OCO3)C[C@@H](OCCCCO)O1 17.6%, Cc1ccc2nnn(Cc3cccc(C(C)(C)C)c3O)c2c1 4.75%, COc1ccccc1CCCNC(=O)C1CCC(=O)N(CCN2CCOCC2)C1 (stereo unspecified) -4.18%, Oc1[nH]c2ccccc2c1N=Nc1c(F)c(F)c(F)c(F)c1F 0.03%, O=C(c1[nH]ncc1-c1ccc(Cl)cc1)C1CO1 (stereo unspecified) 2.19%, CCOc1[nH]n(-c2ccc(Cl)cc2)c(=O)c1C=Nc1ccc(O)cc1 -1.23%, CC(C)C(=O)Nc1ccc2c3c(cccc13)CC2 -13.6%, N=c1n(Cc2ccc(Cl)cc2)c2ccccc2n1CC(O)c1ccco1 (stereo unspecified) 8.27%, CC1(c2ccc3ccccc3c2)NC(=O)N(CC(N)=O)C1=O (stereo unspecified) -14%, OC(CNC1CCCC1)COc1ccc(F)cc1 (stereo unspecified) 11.3%, O=C(Nc1cccc(Cl)c1)Nc1ccccc1NS(=O)(=O)c1cccs1 -1.49%, Cn1c(N)cc(=O)n(C)c1=S -4.84%, O=C(Nc1cccc(Cl)c1)c1cc(S(=O)(=O)N2CCCCC2)c[nH]1 -8.02%, Cc1ccc(S(=O)(=O)N2C[C@@H](C)[C@]3(C2)[C@H](O)[C@H](OC(=O)NCc2ccccc2)C[C@H]2C(=O)N(c4ccccc4)C(=O)[C@H]23)cc1 24.5%, CCOc1ccc(NS(=O)(=O)c2ccc(Cl)c(C(=O)N(C)Cc3cccnc3)c2)cc1 -26.1%, CCCC[C@H]1COCCS(=O)(=O)N1Cc1cccc(Cl)c1 14%, O=C(COC(=O)c1ccc([N+](=O)[O-])o1)NC12CC3CC(CC(C3)C1)C2 23.2%, CN(C)c1nccc(NCc2ccccc2)c1C#N -1.06%, CCOc1c2ccc(C(=O)NC3CCCc4ccccc43)cc2nn1CC (stereo unspecified) 0.09%, O=C(Nc1ccc(N2CCN(C(=O)c3ccccc3)CC2)c(Cl)c1)c1cccnc1 17.8%, Cc1csc2ncc(C(=O)N(Cc3ccccc3)c3ccccn3)c(=O)n12 -14.5%, O=C(CSc1nc(Nc2ccccc2)nc(N2CCOCC2)n1)Nc1cc(Cl)ccc1O 21.3%, O=C(NCCOc1ccccc1)c1ccccc1F -13.3%, CC(=O)Nc1ccc2c3c(ccc([N+](=O)[O-])c13)CC2 1.79%, CC1CN(C(=S)Nc2ccc(S(N)(=O)=O)cc2)CC(C)O1 (stereo unspecified) 13.9%, COc1cccc(-n2c(=S)[nH]c3c(oc4ccccc43)c2=O)c1 23.4%, Cc1csc(=O)n1CC(=O)Nc1ccc(S(C)(=O)=O)cc1 1.5%, O=C1/C(=C\Nc2ccccc2)CCN1c1ncccn1 10.9%, O=C(c1ccc(Br)o1)N(c1ccccn1)C1CCCCC1 -15.9%, COc1cc(C(=O)NCc2ccncc2)cc(Br)c1OCc1ccccc1 10.8%, O=C(Nc1c(Cl)cccc1Cl)C1CCC1 -12.1%, C#CCOCCOCCOCCNc1nc(N2CCN(C(=O)Cn3cc(CCO)nn3)CC2)nc(N2CCN(C(=O)[C@H](CCCCN)n3cc(CCCC)nn3)CC2)n1 6.73%, O=C(Nc1ccccc1C(=O)N1CCOCC1)C1CCC(=O)N1C1CCCC1 (stereo unspecified) -1.14%, CN(C)S(=O)(=O)c1ccc(Cl)c(NC(=O)COC(=O)CC(NC(N)=O)c2ccc(Cl)cc2)c1 (stereo unspecified) -3.62%, O=C(CN1CCN(c2ccc(F)cc2)CC1)Nc1cccc(C(F)(F)F)c1 12.7%, COc1ccc(OC)c(-n2cc3c(=O)n(C)c(=O)n(C)c3c2)c1 17.5%, CCCCC1=CC2=CC(=O)C(C)(OC(=O)CC)C(=O)C2=CN1CCCOC(C)C (stereo unspecified) 34.2%, CCC(=O)N1CCC(C(N)=O)(N2CCCCC2)CC1 -1.08%, COC(C[C@@H](O)C[C@@H](O)[C@H](C)OCc1ccccc1)OC 10.8%, Cn1c(-c2ccc(F)cc2)cc2onc(-c3ccccc3Cl)c2c1=O 4.14%, CCOC(=O)[C@@H]1[C@H]2COc3ccc(Br)cc3[C@H]2N2C(=O)N(c3ccc(Cl)cc3)C(=O)[C@@]12C 9.82%, CC1(C)C=C2[C@H]3CC[C@@H]4[C@@]5(C)CCC(=O)C(C)(C)[C@@H]5CC[C@@]4(C)[C@]3(C)CC[C@@]2(C(=O)O)CC1 -28.4%, COc1cccc(-n2c(=S)sc3c(=O)n(-c4ccccc4OC)c(SCC4OCCO4)nc32)c1 22.9%, Cn1cnnc1SCC(=O)Nc1ccc(N2CCOCC2)cc1 7.84%, COc1cccc(NC(=O)Nc2ccc(F)cc2)c1 30.6%, CCOC(=O)c1c(C)[nH]c(C)c1C(=O)CSc1nc(N)cc(N)n1 9.63%, Cc1ccc(C2CC(c3cccc(Br)c3)n3nc(N)nc3N2)cc1 (stereo unspecified) 18%, Cc1ccc(C)c(NS(=O)(=O)c2c(C)[nH]c(C)c2C(=O)N2CCCCC2)c1 -16.2%, COc1ccc2cc1Oc1ccc(cc1)C[C@H]1c3cc(c(OC)cc3CCN1C)Oc1c(O)c(OC)cc3c1[C@H](C2)N(C)CC3 10.2%, O=C(COC(=O)Cn1cnc2ccccc2c1=O)NCc1ccccc1Cl 11%, CCOC(=O)N1CCN(C(=O)c2ccc3c(=O)n(CCc4ccc(OC)c(OC)c4)c(=O)[nH]c3c2)CC1 0.32%

Source: PubChem BioAssay AID504690 (Sanford-Burnham Center for Chemical Genomics, 2011)
